A short description of assay [1]: ATG_TCF_b_cat_CIS: Attagene CIS-FACTORIAL HepG2 Assay for human T-Cell-Factor with beta-catenin (TCF/b-cat) (AID 2282965). As to conditions: HepG2 TCF/beta-catenin cis-reporter transcription, actives raise or lower the signal. A digest of the protocol: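 Endogenous TCF/LEF activity read as reporter transcript level via RT-PCR and capillary electrophoresis fluorescence in transfected HepG2, 24 h exposure; gain or loss of signal fitted against DMSO controls.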

Assay [2] can be described thus: ATG_TAL_CIS: Attagene CIS-FACTORIAL HepG2 Assay for human TAL Basal Promoter (AID 2282966).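 Also: background control endpoint measuring basal TAL promoter reporter mRNA not a specific factor.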 To be noted: HepG2 Attagene cis-factorial TAL promoter reporter; actives raise or lower the signal. A digest of the protocol: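 Steps: transfect HepG2 with multiple reporter transcription units; dose 24 h; isolate RNA, reverse-transcribe, PCR-amplify, label with 6-FAM, digest with HpaI; resolve by capillary electrophoresis. Bidirectional fitting against DMSO baseline.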

Assay [3] can be described thus: ATG_TGFb_CIS: Attagene CIS-FACTORIAL HepG2 Assay for human Transforming Growth Factor (TGF) (AID 2282967). To be noted: HepG2 Attagene CIS TGFb reporter, mRNA transcription; actives raise or lower the signal. A digest of the protocol: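 Multiplexed cis-reporter HepG2 system, 24 h treatment; mRNA induction read by fluorescence after RT-PCR and CE; DMSO negative control, bidirectional curve fitting.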

Assay [4] is described as follows: ATG_VDRE_CIS: Attagene CIS-FACTORIAL HepG2 Assay for human Vitamin D Receptor Element (VDRE) (AID 2282968). To be noted: HepG2 VDRE cis-reporter transcription, actives raise or lower the signal. A digest of the protocol:
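Reporter mRNA induction, quantified by capillary electrophoresis of fluorescently labelled RT-PCR products, was read 24 h after dosing HepG2 cells carrying transiently transfected cis-regulated reporter units; gain or loss relative to DMSO.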

The target of assay [5] is Nuclear receptor subfamily 1 group I member 3 (Homo sapiens) (UniProt Q14994). Briefly: ATG_CAR_TRANS: Attagene TRANS-FACTORIAL HepG2 Assay for human Constitutive Androstane Receptor (CAR) (AID 2282969; active = hit-call score of the fitted dose curve at least 0.9, where 1 is the maximum;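 also: activators raise reporter mRNA above DMSO so AC50 marks induction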). As to conditions: HepG2 Attagene TRANS-FACTORIAL CAR reporter. The essentials:
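Readout is reporter mRNA induction, quantified by fluorescent primer extension and capillary electrophoresis after RT-PCR. Cells were HepG2 transiently carrying chimeric NR-Gal4 constructs with GAL4-UAS reporters, treated for 24 h; activity scored upward from DMSO.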

The target of assay [6] is Estrogen receptor (Homo sapiens) (UniProt P03372). Briefly: ATG_ERa_TRANS: Attagene TRANS-FACTORIAL HepG2 Assay for human Estrogen Receptor alpha (ERa) (AID 2282970; active = hit-call score of the fitted dose curve at least 0.9, where 1 is the maximum). To be noted: HepG2 Attagene TRANS ERa GAL4 reporter, mRNA. The essentials: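 Multiplexed cell-based reporter format in HepG2: chimeric ERa-Gal4 protein drives GAL4-UAS reporter transcription. Fluorescent reporter mRNA quantified by capillary electrophoresis 24 hours after dosing; endpoint fitted as signal gain against DMSO.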
Sequence of Estrogen receptor (Homo sapiens) (P03372 whole entry, looked up, the tested form may be a part): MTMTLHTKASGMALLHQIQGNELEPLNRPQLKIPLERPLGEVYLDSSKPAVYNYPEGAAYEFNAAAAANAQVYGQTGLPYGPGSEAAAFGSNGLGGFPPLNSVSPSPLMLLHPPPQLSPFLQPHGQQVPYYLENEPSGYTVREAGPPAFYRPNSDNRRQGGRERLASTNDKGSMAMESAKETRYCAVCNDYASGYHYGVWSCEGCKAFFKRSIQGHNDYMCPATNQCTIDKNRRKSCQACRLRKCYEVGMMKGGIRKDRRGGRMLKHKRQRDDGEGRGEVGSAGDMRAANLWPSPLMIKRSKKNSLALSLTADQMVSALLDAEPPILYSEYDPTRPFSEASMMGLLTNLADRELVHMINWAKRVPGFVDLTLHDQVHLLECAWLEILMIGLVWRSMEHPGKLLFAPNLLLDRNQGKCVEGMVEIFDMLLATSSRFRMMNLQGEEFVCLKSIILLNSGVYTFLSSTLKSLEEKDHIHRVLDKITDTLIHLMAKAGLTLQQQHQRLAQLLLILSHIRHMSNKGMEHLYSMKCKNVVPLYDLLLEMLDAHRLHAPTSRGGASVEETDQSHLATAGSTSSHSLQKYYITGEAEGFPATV

Assay [7] in a line: ATG_GAL4_TRANS: Attagene TRANS-FACTORIAL HepG2 Assay for GAL4 (Internal Marker) (AID 2282976; active = hit-call score of the fitted dose curve at least 0.9, where 1 is the maximum). As to conditions: HepG2 Attagene TRANS GAL4 internal marker reporter. A digest of the protocol: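 Liver HepG2 line bearing multiplexed GAL4-UAS reporter constructs; 24 h chemical treatment. Transcripts were quantified as fluorescent fragments on capillary electrophoresis after RT-PCR and HpaI cut, with activity fitted upward from DMSO.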

A short description of assay [8]: ATG_M_19_TRANS: Attagene TRANS-FACTORIAL HepG2 Assay for M19 Transcription Factor (Internal Marker) (AID 2282974; active = hit-call score of the fitted dose curve at least 0.9, where 1 is the maximum). As to conditions: HepG2 Attagene TRANS-FACTORIAL M19 internal marker reporter. A digest of the protocol:
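Gain-of-signal in reporter mRNA, relative to DMSO, was scored from capillary electrophoresis fluorescence. HepG2 cells carried transiently transfected multiple reporter transcription units and were incubated with test chemicals for 24 h.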

Results filed as inconclusive are left out. Activity calls are given as the source filed them. The calls were made as follows, unless noted: active = hit-call score of the fitted dose curve at least 0.9, where 1 is the maximum; inactive = score below 0.9.

Sequence of Nuclear receptor subfamily 1 group I member 3 (Homo sapiens) (Q14994 whole entry, looked up, the tested form may be a part): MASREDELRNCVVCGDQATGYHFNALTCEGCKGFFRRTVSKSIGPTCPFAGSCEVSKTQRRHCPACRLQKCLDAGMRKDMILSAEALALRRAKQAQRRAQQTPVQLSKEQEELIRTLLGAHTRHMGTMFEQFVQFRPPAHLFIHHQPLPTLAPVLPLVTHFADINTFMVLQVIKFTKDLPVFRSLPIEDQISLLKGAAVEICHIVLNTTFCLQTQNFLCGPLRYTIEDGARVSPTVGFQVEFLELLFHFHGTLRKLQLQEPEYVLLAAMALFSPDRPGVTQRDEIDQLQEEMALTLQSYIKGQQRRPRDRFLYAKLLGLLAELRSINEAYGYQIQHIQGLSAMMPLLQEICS

For `FC(F)(F)C(F)(F)C(F)(F)C(F)(F)C(F)(F)C(F)(F)CCS`, the molecule was classed as inactive in assay [1], in assay [2], in assay [3], in assay [4], in assay [5] and in assay [6]. For the same molecule, the outcome in assay [7] was inactive.
For `CCCCCC=O`, the call in assay [1], in assay [2], in assay [3], in assay [4], in assay [5] and in assay [6] was inactive. The molecule was classed as inactive in assay [8] and in assay [7].
In the case of `CC(C)c1ccccc1N`, the outcome in assay [1], in assay [2], in assay [3], in assay [5], in assay [6] and in assay [8] was inactive. The molecule was called inactive in assay [7]. In addition, the concentration at half-maximal activity (AC50) in assay [4] is 35.5 µM (active).
For `Nc1ccc(S(=O)(=O)Nc2nccs2)cc1`, the call in assay [1], in assay [2], in assay [3], in assay [4], in assay [6] and in assay [8] was inactive. Besides, the molecule was classed as inactive in assay [7].

Usually AC50 stands for the concentration giving half of the maximal activity seen.

Source of the values: PubChem BioAssay (EPA / NIEHS).
